Laboratory results as given in PubChem BioAssay (NCI).
About 83,000 compounds went through this panel and 20% of them were active in at least one assay; those are over-represented in the sample as a whole.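 Percent growth is the endpoint: 0 to 100 indicates growth inhibition (40 means 60% inhibition), 0 means no net growth, and negative values indicate cell death.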 Unmarked numbers belong to inactive results. Active and inactive are the calls of the source. Rule for the calls: active = growth percent below 10; inactive = the rest.

Tests used:
Assay in all cases: NCI-60 one-dose screen, 48 h (100 = growth as untreated, 0 = no growth, -100 = all killed)
[1] = test system: A549/ATCC NSCLC; conditions: 10 µM unless noted
[2] = test system: DU-145 prostate; conditions: 10 µM unless noted
[3] = test system: RXF 393 renal; conditions: 10 µM unless noted
[4] = test system: SF-295 CNS; conditions: 10 µM unless noted
[5] = test system: SF-539 CNS; conditions: 10 µM unless noted
[6] = test system: UACC-257 melanoma; conditions: 10 µM unless noted
[7] = test system: HCT-15 colon; conditions: 10 µM
[8] = test system: HT29 colon; conditions: 10 µM unless noted
[9] = test system: SNB-75 CNS; conditions: 10 µM unless noted
[10] = test system: SK-MEL-5 melanoma; conditions: 10 µM unless noted
[11] = test system: SK-MEL-2 melanoma; conditions: 10 µM unless noted
[12] = test system: ACHN renal; conditions: 10 µM unless noted
[13] = test system: CAKI-1 renal; conditions: 10 µM unless noted
[14] = test system: A498 renal; conditions: 10 µM unless noted
[15] = test system: HL-60(TB) leukemia; conditions: 10 µM unless noted
[16] = test system: MOLT-4 leukemia; conditions: 10 µM
[17] = test system: OVCAR-8 ovarian; conditions: 10 µM unless noted
[18] = test system: IGROV1 ovarian; conditions: 10 µM
[19] = test system: HS 578T breast; conditions: 10 µM unless noted
[20] = test system: LOX IMVI melanoma; conditions: 10 µM unless noted

| SMILES | growth [1] | growth [2] | growth [3] | growth [4] | growth [5] | growth [6] | growth [7] | growth [8] | growth [9] | growth [10] | growth [11] | growth [12] | growth [13] | growth [14] | growth [15] | growth [16] | growth [17] | growth [18] | growth [19] | growth [20] |
| --- | --- | --- | --- | --- | --- | --- | --- | --- | --- | --- | --- | --- | --- | --- | --- | --- | --- | --- | --- | --- |
| O=C(CCl)NCNC(=O)CCl | 93.2% | 103% | 107% | 56.5% | 101% | 76.5% | 91.4% | 105% | 85.9% | 92.7% | 90.4% | 94.5% | 56.8% | 109% | 102% | 90.4% | 92.4% | 74.4% | 96.8% | – |
| O=C1C=CC(=O)C2C1C1(Cl)C(Cl)=C(Cl)C2(Cl)C1(Cl)Cl (stereo not given) | 60.6% | 70.1% | 23.9% | 39.5% | 62.5% | 57.5% | 54.3% | 76.7% | 40.3% | 47.5% | 37% | 50.8% | 51.8% | 36.1% | 9.38% (active) | 59.5% | 74.3% | 56.4% | 58.2% | 50.5% |
| CCN(CC)CCOc1c(C(C)C)cccc1C(C)C | 89.5% | – | 112% | 93.8% | 116% | 94.8% | 98.4% | 95.4% | 84.8% | 101% | 96.9% | 97.4% | 89.8% | 82.1% | 107% | 102% | 100% | 101% | 110% | 99.5% |
| COc1cccc2c1C(=O)c1c(O)c3c(c(O)c1C2=O)CC(O)(/C(C)=N/NC(=O)CCC(=O)N/N=C(\C)C1(O)Cc2c(O)c4c(c(O)c2C(OC2CC(N)C(O)C(C)O2)C1)C(=O)c1c(OC)cccc1C4=O)CC3OC1CC(N)C(O)C(C)O1 (stereo not given) | -30% [5 µM] (active) | -30.5% [5 µM] (active) | -56.7% [5 µM] (active) | -32.8% [5 µM] (active) | -39.2% [5 µM] (active) | -17.8% [5 µM] (active) | – | -79% [5 µM] (active) | -53.2% [5 µM] (active) | -100% [5 µM] (active) | -54.3% [5 µM] (active) | -34.9% [5 µM] (active) | -44.3% [5 µM] (active) | -69.1% [5 µM] (active) | -41.9% [5 µM] (active) | – | 13.1% [5 µM] | – | -11.5% [5 µM] (active) | -35.3% [5 µM] (active) |
| O=C(O)c1[nH]c(=O)[nH]c(=O)c1F | 90.1% | 96.6% | 103% | 89.2% | 82.5% | 103% | 93.6% | 106% | 99% | – | 110% | 77% | 66.8% | 82.5% | 117% | 49.7% | 81.7% | 95.1% | 123% | 84.6% |
| ClCCN(CCCl)c1ccc(C=NCCc2c[nH]c3ccccc23)cc1 | 88.6% | 56.2% | 56.1% | 35.6% | 71.8% | 99.9% | 90.3% | 85.1% | 82.5% | 75.8% | 125% | 44.5% | 23.5% | 1.98% (active) | 91% | 63.1% | 74.8% | 84.2% | 89.8% | 74.7% |
| CC(C)(C)N(Cc1ccccc1)N=O | 93.9% | 107% | 93.1% | 100% | 99% | 92.1% | 103% | 104% | 86.5% | 99.1% | 94.6% | 104% | 92.9% | 95.4% | 106% | 104% | 95.7% | 103% | 109% | 93.7% |
| CCC1CN1P(=O)(OCCOC)N1CC1CC (stereo not given) | 101% | 110% | 110% | – | 97.1% | 96.7% | 99.4% | 104% | 92.9% | 109% | 126% | 103% | – | 119% | 119% | 108% | 105% | 111% | 114% | 105% |
| CC1=C(SCCC(=O)OCC(=O)NCCC[Te]c2ccccc2)C(=O)c2ccccc2C1=O | 0.0697% (active) | -6.6% (active) | 25% | -35.6% (active) | -60.3% (active) | 55.1% | 10.4% | 11.2% | 19.2% | -61.4% (active) | -33.4% (active) | 12.4% | 27.4% | -11.8% (active) | -2.74% (active) | 0.655% (active) | 5.76% (active) | -35.5% (active) | -16.9% (active) | -12.6% (active) |
| CCC(/C=C(C)/C=C/C(=O)c1c(O)c(-c2ccc(O)cc2)c[nH]c1=O)CO (stereo not given) | 90.2% | 9.29% (active) | 104% | 81.1% | 77.4% | 92.4% | 91.6% | 107% | 91.3% | 99.9% | 88.7% | 104% | 81.8% | 70.9% | 4.76% (active) | 31.5% | 92.4% | – | 83.8% | 87.2% |
| O=CN1N=C(c2ccc3c(c2)OCO3)CC1c1sc(N(CCCl)CCCl)nc1Cl (stereo not given) | 83.9% | 107% | 109% | 104% | 102% | 84.4% | 99.5% | 97.9% | 90.8% | 101% | 92.9% | 93.4% | 82.1% | 97.7% | 88.6% | 79.3% | 92.9% | 93.2% | 79.8% | 100% |
| ClCCN(CCCl)c1nc(Cl)c(C2CC(c3ccccc3)=NN2c2ccccc2)s1 (stereo not given) | 88.9% | 99.7% | 94.2% | 98.6% | 102% | 85.8% | 101% | 82.5% | 78.9% | 89.1% | 93.9% | 89.6% | 81.4% | 103% | 101% | 75.4% | 90.3% | 107% | 87.4% | 85.3% |
| COC1=CC(=O)OC(CCc2ccc3c(c2)OCO3)C1 (stereo not given) | 96% | 122% | 70.2% | 116% | 103% | 97.8% | 103% | 97.1% | 96.3% | 102% | 97.4% | 107% | 120% | 101% | 113% | 121% | 96.1% | 116% | 109% | 98.5% |
| CC1(C)N=C(N)N=C(N)N1c1ccc(CCC(=O)Nc2cccc(S(=O)(=O)F)c2)cc1 | 44.6% | 72.1% | 64.7% | 89.6% | 39.4% | 73.3% | 81.9% | 66.2% | 59.5% | 32.9% | 102% | 99.3% | -5.98% (active) | – | 47.6% | 82.7% | 85.8% | 39.4% | 121% | 23.5% |
| O=S(=O)(c1ccc(Cl)cc1)C(Cl)(Cl)Cl | 56.6% | 49.4% | -5.22% (active) | 78.2% | 33.8% | 28.2% | 39% | 12.2% | 39.6% | 42.5% | 25.1% | 26.1% | -6.81% (active) | 56.4% | 1.02% (active) | 16.2% | 58.5% | 33.6% | 55.8% | 35.1% |
| COc1cc2c(cc1OC)CN(C)C(C)C2 (stereo not given) | 93.6% | 109% | 118% | 99% | 105% | 104% | 102% | 93.2% | 87.3% | 101% | 100% | 106% | 101% | 84% | 87.9% | 113% | 105% | 111% | 107% | 95.1% |
